HCMV inh – blocks human cytomegalovirus replication; HFF cells, HCMV-luciferase reporter, 72 h; active compounds read low; activity change, negative = inhibition, % at 57.5 µM; actives 4.5% (n = 410,000); AID 1259415; in the data active = activity change below about -60%; inconclusive = no clear call, values can overlap the other calls; inactive = above about -39%
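Screen run at 2 compound doses on HFFs infected with reporter HCMV, MOI 1 PFU/cell. Luciferase activity from cell lysates at 72 h post infection gave inhibition relative to buffer-only and Salinomycin wells.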
HCV inh – blocks hepatitis C virus; actives 3.4% (n = 340,000); Potency, µM (titrated, usually from 41.8 µM), hits mostly inhibitors; Huh7.5.1 HCVcc-Cre infection, luciferase reporter, 44 h; active = well fitted inhibition curve with a large enough effect; inconclusive = small, poorly fitted or top-dose-only effect, or another doubt; inactive = no such curve, though single readings can be large or run the other way
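Antiviral activity was scored by luciferase reporter output from cells infected with HCVcc-Cre (~0.5 moi) in presence of compound, 44 h infection period, cells seeded 1,000/well 4 h prior.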
LASV entry inh – blocks Lassa virus binding to or entry into cells | Lassa virus pseudotype entry inhibition, cell reporter | Potency, µM (highest dose often 37.9 µM), usual class: inhibitors | actives 1.2% (n = 300,000) | AID 540256; calls by dose curve; tested in HEK293 cells; note: nearly all actives have a fitted effect of over 50% in size
FMDV inh – foot and mouth disease virus antiviral activity; Potency, µM (doses to about 57.9 µM), actives largely listed as inhibitors; FMDV antiviral cell-based qHTS; AID 1159524; actives 1.2% (n = 410,000); calls by dose curve; tested in HEK293T cells; note: read-out not given here; nearly all actives have a fitted effect of over 45% in size
SARS PLP yeast – SARS-CoV PLP inhibition in yeast; S. cerevisiae expressing SARS-CoV PLpro, growth rescue; Potency, µM (top dose mostly 32.9 µM), most hits filed as activators; actives 0.19% (n = 330,000); AID 485353; calls by dose curve; note: nearly all actives have a fitted effect of over 55% in size
MARV entry inh – blocks Marburg virus binding to or entry into cells | Marburg virus pseudotyped entry inhibition, cell reporter | actives 1.8% (n = 300,000) | AID 540276 | Potency, µM (highest dose often 37.8 µM), most hits filed as inhibitors; calls by dose curve; tested in HEK293 cells
A number is an active result; [ ] = remark or other dose. Rows were chosen to be rich in hits. Some 8% of all compounds tested hit in one or more screens of this group.

For CN1CCCC1CN1CCCC1 (stereo not drawn) the results were FMDV inh inactive.
For COC(=O)[C@]12CCCCC=C1N(Cc1ccccc1)C(=O)[C@H](CC(=O)NCc1cccs1)C2 the results were HCMV inh -66 and FMDV inh inactive.
Screening CN(C)c1ccc(CNC(=O)c2cnc(N3CCN(Cc4cccc(C(F)(F)F)c4)C3=O)o2)cc1 returned HCMV inh inactive.
Screening Cc1nn(-c2ccccc2)c(C)c1/C=N/NC(=O)c1cc(C2CC2)[nH]n1 returned HCMV inh inactive, HCV inh inactive, LASV entry inh inactive, FMDV inh inactive, SARS PLP yeast inactive and MARV entry inh inconclusive.
For COc1cccc(Cn2c(SCC(=O)N(C)c3ccccc3)nc3ccccc32)c1 the results were HCMV inh -60.2, LASV entry inh inconclusive and FMDV inh inconclusive.
For COC(=O)[C@]12C[C@H](CC(=O)NCc3cccs3)C(=O)N(Cc3ccccc3)C1=C[C@H](C(C)C)O[C@@H]2C1CC1 the results were HCMV inh -71.
For CCOc1ccc(N(CC)S(=O)(=O)N2CCCC(C(=O)Nc3cc(Cl)ccc3C)C2)cc1 (stereo not drawn) the results were HCMV inh inactive, LASV entry inh inactive and FMDV inh inconclusive.
`COc1cccc(-c2nnc3n(Cc4ccc(C)cc4)c(=O)c4ccccc4n23)c1O` gave HCMV inh inactive, LASV entry inh inactive, FMDV inh inactive and MARV entry inh inactive.
`CN(C)c1ccnc2sc(C(=O)NCc3ccccc3)c(N)c12` gave HCMV inh inactive, HCV inh 13µM, LASV entry inh inconclusive, SARS PLP yeast inactive and MARV entry inh inactive.
Screening O=C1C2=C(Nc3ccccc3SC2c2ccccc2C(F)(F)F)c2ccccc21 (stereo not drawn) returned HCMV inh -93.6, LASV entry inh inactive, FMDV inh inactive and MARV entry inh inconclusive.
CC(=O)c1sc(N/N=C\c2cccc(Br)c2)nc1C was read as HCMV inh inactive, HCV inh inactive, LASV entry inh 14.1µM, FMDV inh inactive, SARS PLP yeast inactive and MARV entry inh inconclusive.
`CCOC(=O)c1c(-c2ccccc2)oc2ccc(NS(=O)(=O)c3cc(C)c(C)cc3C)cc12` gave HCMV inh inactive, LASV entry inh inactive, FMDV inh inactive and MARV entry inh inconclusive.
For Cc1ccc(S(=O)(=O)NCCc2nnc3ccc(SCc4ccccc4F)nn23)cc1 the results were HCMV inh inactive, LASV entry inh inconclusive and FMDV inh inactive.
Screening Cc1nc(C)c(-c2ccc(SCc3ccc([N+](=O)[O-])cc3)nn2)s1 returned HCMV inh inconclusive, HCV inh 32µM, FMDV inh inactive and SARS PLP yeast inactive.
Screening O=C(Nc1csc([N+](=O)[O-])c1)Nc1c(Cl)cccc1Cl returned HCMV inh -76, HCV inh inactive, FMDV inh inactive and SARS PLP yeast inactive.
Screening O=C(Nc1ccc2c(c1)OCCO2)Nc1ccc2c(c1)OCO2 returned HCMV inh inactive, HCV inh inactive, LASV entry inh 8.9µM, FMDV inh inactive, SARS PLP yeast inactive and MARV entry inh inconclusive.
For OC[C@@H]1CN(Cc2ccc(F)cc2)C[C@H](n2cnc3c(Nc4ccccc4)ncnc32)O1 the results were HCMV inh inconclusive and FMDV inh inactive.
Screening CCCn1nnnc1NCc1ccc(SC)cc1 returned HCMV inh inactive, HCV inh inactive, FMDV inh inactive and SARS PLP yeast inactive.
Screening O=C(N[C@H]1CC[C@@]23CCCN2C(=O)CCC[C@H]3[C@H]1Cc1ccccc1)c1ccc(C(F)(F)F)cc1 returned HCMV inh inactive.
CC(C)(C)C(=O)CSc1nc2c(c(-c3cccs3)c1C#N)CCC2 was read as HCMV inh inactive, HCV inh inconclusive, LASV entry inh inactive, FMDV inh inactive, SARS PLP yeast inactive and MARV entry inh inactive.
`OC[C@@H]1CN(Cc2ccc(-c3ccccc3)cc2)C[C@H](n2cnc3c(Nc4ccccc4)ncnc32)O1` gave HCMV inh -65 and FMDV inh 32µM.
For Cc1ccc(C(C)C)c(OCc2ccc(C(=O)Nc3ccc(S(N)(=O)=O)cc3C)o2)c1 the results were HCMV inh inactive, LASV entry inh inactive, FMDV inh inactive and MARV entry inh inconclusive.
For CCn1c(=N)n(CC(O)COc2cccc(C)c2)c2ccccc21 (stereo not drawn) the results were HCMV inh inactive, HCV inh inconclusive, LASV entry inh inactive, FMDV inh inconclusive, SARS PLP yeast inconclusive and MARV entry inh inconclusive.
For O=C(OCn1nnc2ccccc2c1=O)c1cn(-c2ccccc2)nc1-c1cccnc1 the results were HCMV inh inactive, HCV inh 10µM, LASV entry inh inactive, FMDV inh inconclusive, SARS PLP yeast inactive and MARV entry inh inactive.
For Cc1ccccc1-n1nc(CO)c(C(=O)NCC(c2ccccc2)c2ccccc2)n1 the results were HCMV inh -86, LASV entry inh inconclusive, FMDV inh 13µM and MARV entry inh inactive.
For COc1ccccc1NS(=O)(=O)c1cccc(NC(=O)Nc2ccc(Cl)cc2)c1 the results were HCMV inh -85, HCV inh inconclusive, LASV entry inh 6.3µM, FMDV inh inconclusive, SARS PLP yeast inactive and MARV entry inh inconclusive.
For CCc1c(C)sc2c1CCN(Cc1ccc(F)cc1)C2c1ccccc1 (stereo not drawn) the results were HCMV inh -98.1, LASV entry inh inconclusive and FMDV inh inactive.
COc1ccc(C)cc1N1C(=N)/C(=C2/Nc3ccccc3S2)C(c2ccccc2)C1=O (stereo not drawn) was read as HCMV inh inactive, HCV inh inactive, LASV entry inh inactive, FMDV inh 25.1µM, SARS PLP yeast inactive and MARV entry inh inconclusive.
For O=c1oc2ccc(Br)cc2cc1S(=O)(=O)c1ccc(F)cc1 the results were HCV inh inconclusive, LASV entry inh inactive, FMDV inh 28µM, SARS PLP yeast inactive and MARV entry inh inactive.

Assay outcomes deposited in PubChem by National Center for Advancing Translational Sciences (NCATS).
